The results in this text go back to PubChem BioAssay.

Activity calls are given as the source filed them.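 The calls were made as follows: active = growth inhibition above 50% at the single 2 µM test dose, taken to imply half-maximal potency below 2 µM; inactive = the rest.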

The assay is described as follows: antimalarial activity against Dd2 strain (AID 2302).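 Also: 0% = DMSO untreated growth and 100% = chloroquine plus artemisinin killed control.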 Particulars: P. falciparum Dd2 in RBCs, LDH growth readout, 72 h; at 2 µM; hits give high values.
Consider `O=C(Nc1nc2cc(S(=O)(=O)NCCc3ccc(F)cc3)ccc2n1CCCn1ccnc1)c1ccc(Cl)cc1`, for which the growth inhibition was 55% (active). As for `Cc1[nH]c(C)c(C(F)(F)F)c(=O)c1-c1ccc(Oc2ccc(OC(F)(F)F)cc2)cc1`, the growth inhibition is 96% (active). Consider `COc1ccc(CNCc2cccc(-c3cccc(-c4nc5c(C)cccc5[nH]4)c3)c2)cc1`, for which the growth inhibition is 60% (active). For `CC(C)(C)c1ccc(C(=O)NC2CCC(CCN3CCc4ccc(S(C)(=O)=O)cc4CC3)CC2)cc1C(F)(F)F` (stereo unspecified) the value was 11% (inactive). For the compound `CCCCCCc1cc(Oc2c(I)cc(C[C@H](N)C(=O)O)cc2I)ccc1O`, the growth inhibition was -5% (inactive).

On to `CN(C)Cc1cccc(-c2ccc3ccnc(N)c3c2)c1`, for which the growth inhibition is 74% (active). With `CN1CCN(CCc2ccc3nc(-c4csc(Cc5cc(Cl)ccc5OCc5ccccc5)n4)[nH]c3c2)CC1`, the growth inhibition is 97% (active). For `COc1ccc(C=NNc2ccnc3cc(F)c(C)cc23)c2ccccc12` the value was 85% (active); for `Cc1nc(N)nc(N)c1OCc1cccc2c1ccc1ccccc12`, 16% (inactive); for `Cc1nc(Nc2ccc(F)cc2)nc(N2CCc3cc(O)ccc3C2C)c1C` (stereo unspecified), 97% (active). For `CNc1ccc(CNCc2ccc(-c3ccc(-c4nc5ccc(C(F)(F)F)cc5[nH]4)s3)cc2)cc1` the value was 97% (active). On to `NCc1ccc(CNCc2cccc(-c3ccc(-c4nc5ccccc5[nH]4)cc3)c2)cc1`, for which the growth inhibition was 58% (active). For `CCN(CC)Cc1ccc2c(=O)cc(CCc3cccc(F)c3F)n(CC(=O)N(Cc3ccc(-c4ccc(C(F)(F)F)cc4)cc3)C(C)C)c2c1` the value was 63% (active). On to `O=C(/C=C/c1ccc(Cl)c(Cl)c1)NCCCCCCN1CCN(C(=O)Nc2ccc(C(F)(F)F)cc2)CC1`, for which the growth inhibition is 44% (inactive). With `Cc1[nH]c(C)c(-c2ccc(C(=O)c3ccccc3)cc2)c(=O)c1Br`, the growth inhibition is 96% (active).

For the compound `Cc1cnc(C(=O)Nc2ccc(-c3cccc(-c4nc5ccccc5[nH]4)c3)cc2)cn1`, the growth inhibition was 8% (inactive). Regarding `FC(F)(F)c1ccc2nc(-c3ccc(-c4cccc(CN5CCN(c6ccncc6)CC5)c4)cc3)[nH]c2c1`, the growth inhibition is 99% (active).

For the compound `O=C(c1cccs1)N(Cc1cccc(-c2ccc(CNCCc3ccccc3)cc2)c1)C1CCN(Cc2ccccc2)CC1`, the growth inhibition was 76% (active). On to `CCN(CC)CCN(Cc1ccc(-c2ccc(C(F)(F)F)cc2)cc1)C(=O)c1c[nH]c2ccc(Br)cc12`, for which the growth inhibition is 74% (active).

As for `Cc1ccc(S(=O)(=O)NC2=NC(C)(C)N(OCc3ccc(Cl)c(Cl)c3)C(N)=N2)cc1`, the growth inhibition is -3% (inactive).

As for `COc1ccc(NC(=O)Nc2nc3ccccc3s2)cc1N1CCN(C)CC1`, the growth inhibition is 22% (inactive). For `CCN1CCC(N(Cc2ccc(-c3ccc(C(F)(F)F)s3)cc2)C(=O)Cn2c(CCc3cccc(F)c3F)nc(=O)c3ccccc32)CC1`, the growth inhibition was 95% (active). As to `CC(C)c1cc(C(=O)N[C@@H](Cc2ccccc2)[C@H](O)CNC2CCCCC2)cc(N2CCCC2=O)c1`, the growth inhibition was 98% (active). On to `Cc1ccc(NC(=O)c2ccc3nccnc3c2)cc1OC1CCN(Cc2ccc(F)cc2)CC1`, for which the growth inhibition was 24% (inactive). For `CC(=O)Nc1ccc(CCNC(C)Cc2ccc(C(=O)Nc3ccc(CC(C)NCCc4cccc(Cl)c4)cc3)cc2)cc1` (stereo unspecified) the value was 84% (active); for `CN(C)Cc1cccc(-c2ccc(NC(=O)c3ccc4c(=O)n(CCN5CCCCC5)cnc4c3)cc2)c1`, 67% (active); for `CCCCCCOc1ccc(C(=O)NCCCC2CCN(CCCCCNC(=O)C=Cc3ccc(Cl)c(Cl)c3)CC2)cc1`, 25% (inactive). `COc1cc(NC(=O)NC(CCN2CCC3(CCc4ccccc43)CC2)c2ccc(Cl)c(Cl)c2)cc(OC)c1OC` (stereo unspecified): the growth inhibition was 66% (active). For `Nc1nc(N)c2c(ccc3c2ccn3Cc2ccc(-c3ccccc3)cc2)n1`, the growth inhibition is 93% (active). In the case of `COc1ccc(-c2ccc(NC(=O)c3ccc(F)cc3)cc2)cc1CNC(C)C`, the growth inhibition is 28% (inactive). On to `O=c1cc(NCCCNCc2cc3ccc(Br)cc3s2)[nH]c2ccccc12`, for which the growth inhibition was 8% (inactive).

As for `O=C(NCC1CCC(C(=O)NCc2cccc(C(F)(F)F)c2)CC1)c1ccc(O)c(-c2ccc(Cl)c(Cl)c2)c1` (stereo unspecified), the growth inhibition was 41% (inactive).

Turning to `COc1ccc(-c2cc(-c3nc4ccc(CN)cc4[nH]3)c(=O)n(C)c2)cc1OC`, the growth inhibition is 56% (active).

Consider `CCCC(CCC)n1ccc2c3c(N)nc(N)nc3ccc21`, for which the growth inhibition is 97% (active).

With `CC(C)(C)c1ccc(NC(=O)c2ccc(CN3CCCN(Cc4ccsc4)CC3)cc2)cc1`, the growth inhibition is -1% (inactive). Take `CN(C)Cc1cccc(CNC(=O)c2sccc2OCc2ccc(Cl)cc2)c1`: the growth inhibition is 88% (active).
